# Experimental data: article PMC7862700, “An all-to-all approach to the identification of sequence-specific readers for epigenetic DNA modifications on cytosine”
# Key:
# Test in all cases: DAPPL (digital affinity profiling via proximity ligation, sequencing); 10 mM Tris-HCl pH 7.5, 50 mM NaCl, 1 mM DTT, 4% glycerol, room temperature, 30 min; GST-TFs on glutathione beads, 16-mer random dsDNA library, 0.1% formaldehyde crosslink after washing; high values mean tight binding
# [1] = molecular target: T1, FEV (Homo sapiens, UniProt Q99581 1-238); conditions: protein: recombinant; tags: N-terminal GST; dsDNA, one strand shown
# T1 sequence: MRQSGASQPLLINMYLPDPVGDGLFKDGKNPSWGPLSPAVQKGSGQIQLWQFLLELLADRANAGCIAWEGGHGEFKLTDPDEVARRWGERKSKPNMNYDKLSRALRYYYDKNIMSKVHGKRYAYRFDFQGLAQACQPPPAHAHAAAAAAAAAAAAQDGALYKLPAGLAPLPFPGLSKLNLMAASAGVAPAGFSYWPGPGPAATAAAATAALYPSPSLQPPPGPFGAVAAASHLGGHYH
# In short: (§1)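 Human transcription factors were made in yeast as GST fusions, captured on glutathione beads and barcoded with DNA. With a tag-only sample included, the pool was incubated with 200 nmole of a random double-stranded 16-mer DNA library in Tris/NaCl/DTT/glycerol buffer at room temperature for 30 min, then crosslinked with 0.1% formaldehyde after washing, ligated by proximity, amplified and sequenced. For binding signal, each hexamer's read frequency for a factor is divided by its frequency for the tag-only sample.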
# [2] = molecular target: ETV5 (Homo sapiens, UniProt P41161 1-510); conditions: protein: recombinant; tags: N-terminal GST; dsDNA, one strand shown
# In short: as §1
# [3] = molecular target: HSF1 (Homo sapiens, UniProt Q00613 1-529); conditions: protein: recombinant; tags: N-terminal GST; chain copies: 3; dsDNA, one strand shown
# In short: as §1
# [4] = molecular target: T2, SPIC (Homo sapiens, UniProt Q8N5J4 1-248); conditions: protein: recombinant; tags: N-terminal GST; dsDNA, one strand shown
# T2 sequence: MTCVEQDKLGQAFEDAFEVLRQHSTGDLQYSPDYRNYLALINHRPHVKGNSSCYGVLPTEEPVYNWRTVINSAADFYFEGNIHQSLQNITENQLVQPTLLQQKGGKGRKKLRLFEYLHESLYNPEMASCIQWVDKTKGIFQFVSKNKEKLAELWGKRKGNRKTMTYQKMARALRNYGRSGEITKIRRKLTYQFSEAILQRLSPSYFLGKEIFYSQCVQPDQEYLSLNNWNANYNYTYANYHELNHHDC
# In short: as §1
# [5] = molecular target: ELF4 (Homo sapiens, UniProt Q99607 1-663); conditions: protein: recombinant; tags: N-terminal GST; dsDNA, one strand shown
# In short: as §1
# [6] = molecular target: T3, ELK4 (Homo sapiens, UniProt P28324-2 1-405); conditions: protein: recombinant; tags: N-terminal GST; dsDNA, one strand shown
# T3 sequence: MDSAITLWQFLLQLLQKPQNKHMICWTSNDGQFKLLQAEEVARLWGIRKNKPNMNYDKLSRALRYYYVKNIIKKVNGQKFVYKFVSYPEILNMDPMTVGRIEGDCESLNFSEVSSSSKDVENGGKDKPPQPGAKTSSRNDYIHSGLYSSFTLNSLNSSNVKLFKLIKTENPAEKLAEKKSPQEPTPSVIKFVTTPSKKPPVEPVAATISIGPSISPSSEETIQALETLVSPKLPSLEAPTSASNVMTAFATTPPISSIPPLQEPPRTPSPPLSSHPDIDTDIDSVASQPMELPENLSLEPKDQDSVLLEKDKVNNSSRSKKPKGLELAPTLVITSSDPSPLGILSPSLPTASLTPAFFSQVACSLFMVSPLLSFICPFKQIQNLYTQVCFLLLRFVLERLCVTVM
# In short: as §1
# [7] = molecular target: T4, ETV2 (Homo sapiens, UniProt O00321 1-342); conditions: protein: recombinant; tags: N-terminal GST; dsDNA, one strand shown
# T4 sequence: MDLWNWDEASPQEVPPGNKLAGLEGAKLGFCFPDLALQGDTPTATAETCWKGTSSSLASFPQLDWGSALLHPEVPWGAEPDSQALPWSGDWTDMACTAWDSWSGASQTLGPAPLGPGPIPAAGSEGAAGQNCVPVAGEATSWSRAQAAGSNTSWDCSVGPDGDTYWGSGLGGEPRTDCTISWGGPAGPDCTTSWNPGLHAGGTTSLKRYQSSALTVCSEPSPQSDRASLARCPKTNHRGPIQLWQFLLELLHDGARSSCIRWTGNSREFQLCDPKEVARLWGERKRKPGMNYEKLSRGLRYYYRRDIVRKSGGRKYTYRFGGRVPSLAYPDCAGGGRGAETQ
# In short: as §1
# [8] = molecular target: T5, ELF3 (Homo sapiens, UniProt P78545 1-371); conditions: protein: recombinant; tags: N-terminal GST; dsDNA, one strand shown
# T5 sequence: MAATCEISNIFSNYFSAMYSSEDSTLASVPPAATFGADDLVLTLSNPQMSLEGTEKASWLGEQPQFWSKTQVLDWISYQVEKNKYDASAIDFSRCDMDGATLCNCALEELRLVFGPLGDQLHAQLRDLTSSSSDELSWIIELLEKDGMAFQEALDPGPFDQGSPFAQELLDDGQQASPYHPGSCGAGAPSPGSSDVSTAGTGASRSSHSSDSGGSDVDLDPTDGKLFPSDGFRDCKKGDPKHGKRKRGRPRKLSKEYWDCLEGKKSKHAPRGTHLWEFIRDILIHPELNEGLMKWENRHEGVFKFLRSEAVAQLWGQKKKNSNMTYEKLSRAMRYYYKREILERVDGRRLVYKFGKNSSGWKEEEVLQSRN
# In short: as §1
# [9] = molecular target: CRX (Homo sapiens, UniProt O43186 1-299); conditions: protein: recombinant; tags: N-terminal GST; dsDNA, one strand shown
# In short: as §1
# [10] = molecular target: ETV1 (Homo sapiens, UniProt P50549 1-477); conditions: protein: recombinant; tags: N-terminal GST; dsDNA, one strand shown
# In short: as §1
# [11] = molecular target: T6, ERF (Homo sapiens, UniProt P50548 1-548); conditions: protein: recombinant; tags: N-terminal GST; dsDNA, one strand shown
# T6 sequence: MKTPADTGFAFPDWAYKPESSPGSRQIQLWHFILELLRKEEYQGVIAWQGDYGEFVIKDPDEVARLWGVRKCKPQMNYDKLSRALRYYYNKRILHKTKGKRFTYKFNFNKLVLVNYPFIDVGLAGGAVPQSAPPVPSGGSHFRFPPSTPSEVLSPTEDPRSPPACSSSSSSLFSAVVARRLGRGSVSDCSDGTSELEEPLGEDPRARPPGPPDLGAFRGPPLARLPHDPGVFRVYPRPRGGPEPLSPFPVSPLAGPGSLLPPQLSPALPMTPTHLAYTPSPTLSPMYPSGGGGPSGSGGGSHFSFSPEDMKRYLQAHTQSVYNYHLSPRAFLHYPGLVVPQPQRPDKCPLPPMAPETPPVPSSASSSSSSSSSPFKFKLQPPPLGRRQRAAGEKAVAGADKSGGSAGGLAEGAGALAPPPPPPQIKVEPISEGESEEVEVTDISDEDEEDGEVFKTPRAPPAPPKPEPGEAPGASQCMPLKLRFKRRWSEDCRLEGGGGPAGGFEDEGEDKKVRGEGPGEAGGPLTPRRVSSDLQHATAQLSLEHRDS
# In short: as §1
# [12] = molecular target: T7, ETV3L (Homo sapiens, UniProt Q6ZN32 1-361); conditions: protein: recombinant; tags: N-terminal GST; dsDNA, one strand shown
# T7 sequence: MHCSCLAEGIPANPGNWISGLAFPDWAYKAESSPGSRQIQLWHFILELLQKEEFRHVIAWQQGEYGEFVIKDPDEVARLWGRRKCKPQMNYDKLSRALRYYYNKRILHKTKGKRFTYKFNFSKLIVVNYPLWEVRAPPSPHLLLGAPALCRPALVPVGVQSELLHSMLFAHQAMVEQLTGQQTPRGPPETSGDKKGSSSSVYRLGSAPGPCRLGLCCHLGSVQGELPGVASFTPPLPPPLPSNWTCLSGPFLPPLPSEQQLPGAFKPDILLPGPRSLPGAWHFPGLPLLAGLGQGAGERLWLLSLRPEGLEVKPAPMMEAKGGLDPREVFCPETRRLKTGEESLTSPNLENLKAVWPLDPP
# In short: as §1
# [13] = molecular target: T8, ETS2 (Homo sapiens, UniProt P15036 1-469); conditions: protein: recombinant; tags: N-terminal GST; dsDNA, one strand shown
# T8 sequence: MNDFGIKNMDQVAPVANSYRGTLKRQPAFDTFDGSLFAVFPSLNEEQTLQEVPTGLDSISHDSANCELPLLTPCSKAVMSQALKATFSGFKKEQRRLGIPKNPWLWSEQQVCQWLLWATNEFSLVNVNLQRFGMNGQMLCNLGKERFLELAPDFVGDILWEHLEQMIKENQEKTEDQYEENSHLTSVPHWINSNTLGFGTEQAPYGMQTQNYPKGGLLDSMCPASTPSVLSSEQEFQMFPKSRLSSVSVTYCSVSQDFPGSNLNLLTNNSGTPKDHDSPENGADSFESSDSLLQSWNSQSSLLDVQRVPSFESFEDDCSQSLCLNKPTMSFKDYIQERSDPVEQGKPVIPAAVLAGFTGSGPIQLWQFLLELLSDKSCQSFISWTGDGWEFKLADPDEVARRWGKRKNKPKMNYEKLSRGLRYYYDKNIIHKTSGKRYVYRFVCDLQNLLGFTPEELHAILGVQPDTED
# In short: as §1
# [14] = molecular target: T9, SPDEF (Homo sapiens, UniProt O95238 1-335); conditions: protein: recombinant; tags: N-terminal GST; dsDNA, one strand shown
# T9 sequence: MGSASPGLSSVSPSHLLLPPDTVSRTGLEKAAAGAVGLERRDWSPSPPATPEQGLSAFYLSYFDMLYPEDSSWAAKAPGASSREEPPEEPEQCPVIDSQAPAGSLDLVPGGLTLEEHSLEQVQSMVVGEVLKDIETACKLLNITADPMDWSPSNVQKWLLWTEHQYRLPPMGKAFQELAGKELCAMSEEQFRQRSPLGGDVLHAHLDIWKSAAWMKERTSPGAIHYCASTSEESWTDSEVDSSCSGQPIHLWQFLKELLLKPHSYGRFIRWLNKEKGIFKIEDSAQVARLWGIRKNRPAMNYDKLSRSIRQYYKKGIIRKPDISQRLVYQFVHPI
# In short: as §1
# [15] = molecular target: T10, ETV7 (Homo sapiens, UniProt Q9Y603 1-341); conditions: protein: recombinant; tags: N-terminal GST; dsDNA, one strand shown
# T10 sequence: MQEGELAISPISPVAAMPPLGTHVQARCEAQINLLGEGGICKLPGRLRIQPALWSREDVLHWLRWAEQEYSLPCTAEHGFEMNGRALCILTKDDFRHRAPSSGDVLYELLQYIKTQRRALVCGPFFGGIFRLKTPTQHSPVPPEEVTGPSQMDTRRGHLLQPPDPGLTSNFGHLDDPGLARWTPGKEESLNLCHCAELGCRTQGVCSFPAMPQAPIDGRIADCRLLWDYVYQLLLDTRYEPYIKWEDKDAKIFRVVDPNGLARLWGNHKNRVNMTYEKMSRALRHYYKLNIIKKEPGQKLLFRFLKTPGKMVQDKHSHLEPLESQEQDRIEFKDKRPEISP
# In short: as §1
# [16] = molecular target: T11, ELF5 (Homo sapiens, UniProt Q9UKW6-2 1-255); conditions: protein: recombinant; tags: N-terminal GST; dsDNA, one strand shown
# T11 sequence: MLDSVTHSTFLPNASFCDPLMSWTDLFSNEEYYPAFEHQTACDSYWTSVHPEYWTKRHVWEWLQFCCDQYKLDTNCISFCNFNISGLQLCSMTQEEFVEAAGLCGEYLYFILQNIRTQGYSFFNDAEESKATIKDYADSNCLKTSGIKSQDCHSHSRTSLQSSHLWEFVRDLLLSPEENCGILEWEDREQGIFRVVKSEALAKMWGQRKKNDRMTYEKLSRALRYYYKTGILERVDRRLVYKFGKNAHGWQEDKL
# In short: as §1
# [17] = molecular target: T12, ETV3 (Homo sapiens, UniProt P41162-2 1-143); conditions: protein: recombinant; tags: N-terminal GST; dsDNA, one strand shown
# T12 sequence: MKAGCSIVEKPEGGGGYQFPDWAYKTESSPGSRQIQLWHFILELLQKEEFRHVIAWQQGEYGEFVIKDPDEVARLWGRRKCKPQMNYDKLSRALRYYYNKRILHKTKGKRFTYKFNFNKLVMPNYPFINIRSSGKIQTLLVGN
# In short: as §1
# [18] = molecular target: ETV6 (Homo sapiens, UniProt P41212 1-452); conditions: protein: recombinant; tags: N-terminal GST; dsDNA, one strand shown
# In short: as §1
# Sequence of ETV1 (P50549 whole entry): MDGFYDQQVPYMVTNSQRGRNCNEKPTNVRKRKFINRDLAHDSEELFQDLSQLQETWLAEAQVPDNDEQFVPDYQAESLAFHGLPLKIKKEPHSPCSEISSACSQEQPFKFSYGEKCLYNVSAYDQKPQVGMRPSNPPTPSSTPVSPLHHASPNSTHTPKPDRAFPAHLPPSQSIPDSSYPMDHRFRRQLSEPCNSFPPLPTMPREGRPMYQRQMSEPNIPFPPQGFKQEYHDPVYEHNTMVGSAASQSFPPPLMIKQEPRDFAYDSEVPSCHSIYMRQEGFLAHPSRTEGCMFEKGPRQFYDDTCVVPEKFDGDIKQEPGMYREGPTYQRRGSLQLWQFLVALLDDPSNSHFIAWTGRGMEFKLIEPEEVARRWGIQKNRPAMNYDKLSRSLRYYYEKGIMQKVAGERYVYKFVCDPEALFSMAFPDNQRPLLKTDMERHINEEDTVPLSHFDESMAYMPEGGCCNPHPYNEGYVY
# Sequence of HSF1 (Q00613 whole entry): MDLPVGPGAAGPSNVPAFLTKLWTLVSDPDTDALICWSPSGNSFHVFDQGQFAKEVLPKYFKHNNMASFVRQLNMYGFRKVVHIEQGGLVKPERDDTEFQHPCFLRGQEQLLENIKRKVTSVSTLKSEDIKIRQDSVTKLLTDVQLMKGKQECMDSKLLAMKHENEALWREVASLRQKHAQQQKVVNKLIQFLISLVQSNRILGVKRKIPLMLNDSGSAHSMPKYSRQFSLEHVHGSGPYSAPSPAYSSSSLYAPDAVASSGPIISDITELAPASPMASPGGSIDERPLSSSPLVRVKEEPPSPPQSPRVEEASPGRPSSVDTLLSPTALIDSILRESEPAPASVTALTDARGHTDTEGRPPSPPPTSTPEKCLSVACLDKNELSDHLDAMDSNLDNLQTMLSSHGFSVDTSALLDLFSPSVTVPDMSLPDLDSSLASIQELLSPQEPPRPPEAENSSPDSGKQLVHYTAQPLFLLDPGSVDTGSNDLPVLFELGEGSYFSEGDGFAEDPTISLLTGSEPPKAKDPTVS
# Sequence of ETV5 (P41161 whole entry): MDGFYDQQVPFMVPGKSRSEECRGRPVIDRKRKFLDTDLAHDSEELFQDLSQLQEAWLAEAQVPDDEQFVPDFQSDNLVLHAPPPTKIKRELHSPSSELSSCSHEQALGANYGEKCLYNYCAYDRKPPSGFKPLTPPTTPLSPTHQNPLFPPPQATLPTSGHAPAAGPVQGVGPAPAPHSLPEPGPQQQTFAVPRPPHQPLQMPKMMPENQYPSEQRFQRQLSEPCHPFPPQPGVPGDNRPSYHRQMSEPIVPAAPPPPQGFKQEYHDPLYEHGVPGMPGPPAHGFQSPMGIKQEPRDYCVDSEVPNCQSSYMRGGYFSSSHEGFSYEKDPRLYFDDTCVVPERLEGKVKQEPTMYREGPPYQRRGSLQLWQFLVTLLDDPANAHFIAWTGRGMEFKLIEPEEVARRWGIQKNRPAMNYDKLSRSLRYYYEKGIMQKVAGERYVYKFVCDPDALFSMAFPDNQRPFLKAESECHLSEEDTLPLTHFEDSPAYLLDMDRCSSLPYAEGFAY
# Sequence of ETV6 (P41212 whole entry): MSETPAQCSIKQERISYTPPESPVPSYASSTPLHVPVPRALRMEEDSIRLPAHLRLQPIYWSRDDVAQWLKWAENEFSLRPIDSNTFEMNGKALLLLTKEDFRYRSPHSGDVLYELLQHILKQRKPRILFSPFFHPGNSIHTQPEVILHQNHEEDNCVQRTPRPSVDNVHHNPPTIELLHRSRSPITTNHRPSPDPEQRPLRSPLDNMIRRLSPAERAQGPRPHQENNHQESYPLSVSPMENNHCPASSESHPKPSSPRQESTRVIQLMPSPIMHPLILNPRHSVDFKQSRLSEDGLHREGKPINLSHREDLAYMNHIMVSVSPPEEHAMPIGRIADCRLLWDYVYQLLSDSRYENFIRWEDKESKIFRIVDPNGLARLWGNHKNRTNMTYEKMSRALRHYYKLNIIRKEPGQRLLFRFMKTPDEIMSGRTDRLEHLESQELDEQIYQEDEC
# Sequence of ELF4 (Q99607 whole entry): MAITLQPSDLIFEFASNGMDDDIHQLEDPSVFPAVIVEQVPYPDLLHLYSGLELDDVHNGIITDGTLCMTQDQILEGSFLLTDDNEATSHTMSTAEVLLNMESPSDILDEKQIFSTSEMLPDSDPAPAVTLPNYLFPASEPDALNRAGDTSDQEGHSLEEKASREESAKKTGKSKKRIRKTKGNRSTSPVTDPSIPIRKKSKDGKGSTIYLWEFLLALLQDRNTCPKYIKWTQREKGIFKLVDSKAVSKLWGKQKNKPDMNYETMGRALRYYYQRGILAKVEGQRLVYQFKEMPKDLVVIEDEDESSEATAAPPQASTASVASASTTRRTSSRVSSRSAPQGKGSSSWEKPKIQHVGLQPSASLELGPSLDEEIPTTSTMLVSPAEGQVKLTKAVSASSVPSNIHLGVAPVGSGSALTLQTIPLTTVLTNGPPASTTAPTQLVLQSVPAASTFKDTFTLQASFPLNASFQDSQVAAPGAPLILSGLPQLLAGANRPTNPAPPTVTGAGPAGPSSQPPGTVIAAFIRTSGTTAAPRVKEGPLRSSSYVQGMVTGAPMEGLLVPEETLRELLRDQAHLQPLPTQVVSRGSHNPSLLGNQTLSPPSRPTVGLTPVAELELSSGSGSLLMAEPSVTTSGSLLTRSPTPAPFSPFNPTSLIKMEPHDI
# Sequence of CRX (O43186 whole entry): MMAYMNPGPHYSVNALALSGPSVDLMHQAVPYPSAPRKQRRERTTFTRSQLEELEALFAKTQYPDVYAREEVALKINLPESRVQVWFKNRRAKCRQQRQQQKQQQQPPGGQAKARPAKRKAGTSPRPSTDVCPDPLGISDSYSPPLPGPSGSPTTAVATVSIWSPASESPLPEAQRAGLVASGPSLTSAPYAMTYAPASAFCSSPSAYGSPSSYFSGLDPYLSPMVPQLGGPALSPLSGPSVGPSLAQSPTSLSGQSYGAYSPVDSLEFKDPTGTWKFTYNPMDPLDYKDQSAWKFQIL
sequence,measurement,setting,value
TTTTAA,binding signal,[1],"1.26 fold enrichment (6-mer frequency, TF over GST control)"
same,binding signal,[2],"1.24 fold enrichment (6-mer frequency, TF over GST control)"
same,binding signal,[3],"1.59 fold enrichment (6-mer frequency, TF over GST control)"
same,binding signal,[4],"1.15 fold enrichment (6-mer frequency, TF over GST control)"
same,binding signal,[5],"1.28 fold enrichment (6-mer frequency, TF over GST control)"
same,binding signal,[6],"1.22 fold enrichment (6-mer frequency, TF over GST control)"
same,binding signal,[7],"1.27 fold enrichment (6-mer frequency, TF over GST control)"
same,binding signal,[8],"1.32 fold enrichment (6-mer frequency, TF over GST control)"
same,binding signal,[9],"2.18 fold enrichment (6-mer frequency, TF over GST control)"
same,binding signal,[10],"1.26 fold enrichment (6-mer frequency, TF over GST control)"
same,binding signal,[11],"1.37 fold enrichment (6-mer frequency, TF over GST control)"
same,binding signal,[12],"1.28 fold enrichment (6-mer frequency, TF over GST control)"
same,binding signal,[13],"1.28 fold enrichment (6-mer frequency, TF over GST control)"
same,binding signal,[14],"1.21 fold enrichment (6-mer frequency, TF over GST control)"
same,binding signal,[15],"1.32 fold enrichment (6-mer frequency, TF over GST control)"
same,binding signal,[16],"1.17 fold enrichment (6-mer frequency, TF over GST control)"
same,binding signal,[17],"1.23 fold enrichment (6-mer frequency, TF over GST control)"
same,binding signal,[18],"1.27 fold enrichment (6-mer frequency, TF over GST control)"
